# Experimental data reported in PubChem BioAssay.
# A number with no mark means an inactive call. How the calls were made is not given here.
# Molecular target: Pantothenate synthetase (Mycobacterium tuberculosis (strain ATCC 25618 / H37Rv)) (UniProt P9WIL5)
# Test: Recombinant Mtb pantothenate synthetase (PanC) inhibitors, coupled enzyme, confirmatory (AID 375);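 further: 0% = full reaction with vehicle and 100% = no enzyme background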
# Conditions: coupled enzyme assay; at 10 µM, active compounds read high
# Sequence of Pantothenate synthetase (Mycobacterium tuberculosis (strain ATCC 25618 / H37Rv)) (P9WIL5 whole entry, looked up): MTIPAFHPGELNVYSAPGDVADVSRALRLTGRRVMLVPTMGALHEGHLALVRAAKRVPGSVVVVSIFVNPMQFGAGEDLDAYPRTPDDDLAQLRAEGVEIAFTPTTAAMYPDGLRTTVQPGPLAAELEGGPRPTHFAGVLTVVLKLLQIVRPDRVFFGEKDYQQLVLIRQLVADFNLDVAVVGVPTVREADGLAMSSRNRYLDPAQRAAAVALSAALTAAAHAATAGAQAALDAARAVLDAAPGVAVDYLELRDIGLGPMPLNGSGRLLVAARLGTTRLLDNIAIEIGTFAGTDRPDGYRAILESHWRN
row,SMILES,inhibition [%]
1,CN(C)CCCN1C(=O)c2oc3ccc(Cl)cc3c(=O)c2C1c1cccnc1 (stereo not given),0
2,Cn1c(COc2ccccc2)nnc1SCC(=O)Nc1ccc(N2CCOCC2)c(Cl)c1,6
3,CCOc1cc(-c2nc(-c3ccc(C)nc3OCC)no2)cc(OCC)c1OCC,0
4,COc1ccc(-c2cc(C(=O)NCc3ccc(Cl)cc3)no2)cc1OC,0
5,O=S(=O)(c1ccc2ccccc2c1)N(CC(O)CN1CCOCC1)c1ccccc1 (stereo not given),0
6,COc1cccc(CN2C(=O)C3(C(C#N)=C(N)OC4=C3C(=O)CCC4)c3ccccc32)c1 (stereo not given),0
7,Cc1c(C(=O)NCc2cccnc2)sc2ncn(CC(=O)N3CCCCC3C)c(=O)c12 (stereo not given),0
8,CCSCCNC(=O)c1cc(-n2cnnc2)ccc1Cl,0
9,O=C(NCc1ccco1)c1cccc(-c2nnc(-c3ccccc3)o2)c1,0
10,O=C(NCc1ccco1)c1cc2n(n1)C(C(F)(F)F)CC(c1ccc(F)cc1)N2 (stereo not given),9
11,CC(Sc1nnc(-c2cc3ccccc3o2)n1-c1ccccc1)C(=O)O (stereo not given),12
12,CSc1nc(C)c(C(=O)Nc2ccccc2)c(C)c1C#N,0
13,COc1ccc(NC(=O)CC2CCCCC2)cc1OC,4
14,CCCn1c(OC)nc2c1c(=O)n(C)c(=O)n2C,0
15,c1ccc(Cn2nnc3c(N4CCC5(CC4)OCCO5)ncnc32)cc1,0
16,Cc1cc(C)cc(NC(=O)CN(C)S(=O)(=O)c2cnc[nH]2)c1,11
17,C=C(C)Cn1c(CCNC(=O)CC)nc2ccccc21,0
18,CCCCOc1ccc(-c2nnc(N)s2)cc1,0
19,CCOc1ccccc1NC(=O)CN(c1ccc(C)cc1)S(=O)(=O)c1c(C)noc1C,9
20,CCCOc1cccc(C(=O)N(Cc2ccco2)C2CCS(=O)(=O)C2)c1 (stereo not given),0

row,SMILES,inhibition [%]
1,O=C(Cn1nc(-c2ccc(Cl)cc2)ccc1=O)NCCCN1CCN(Cc2ccccc2)CC1,2
2,COCCn1c(COc2ccc(Cl)cc2)nnc1SCC(N)=O,0
3,COC(=O)c1[nH]c2c(c1C)C(=O)CC(c1cc(OC)ccc1OC)C2 (stereo not given),0
4,CC(C)(C)NC(=O)CSc1nnc(-c2ccccn2)n1-c1ccccc1,0
5,COCCCNC(=O)CCn1c(=O)c2ccccc2n(CC(=O)Nc2ccc(C)cc2C)c1=O,0
6,O=C(OCC(=O)c1ccc[nH]1)c1ccc(S(=O)(=O)N2CCCCC2)cc1,1
7,CCCS(=O)(=O)NCCc1cc2cc(C)c(C)cc2[nH]c1=O,0
8,COCCN(C(=O)Cn1nnc2ccccc21)C(C(=O)NC1CCCC1)c1cc(OC)ccc1OC (stereo not given),6
9,CCN1C(=O)c2cccc3c(NC(=O)c4ccc(S(=O)(=O)N(C)C)cc4)ccc1c23,1
10,O=C(OCc1nnc(-c2ccccc2)o1)c1ccc2ccccc2n1,1
11,CCOC(=O)N1CCN(c2nc(-c3ccc(Cl)cc3)cs2)CC1,0
12,Cc1ccc(-n2c(Cn3cnc4ccccc43)nnc2SCC(=O)O)cc1,0
13,CC(=O)Nc1ccc(N2CCN(Cc3ccccc3F)CC2)cc1,0
14,COc1ccc(CC(=O)NCc2ccccc2)cc1S(=O)(=O)N1CCOCC1,0
15,O=C1OC(c2ccc(O)cc2)(c2ccc(O)cc2)c2ccccc21,4
16,CCCCCn1c(=O)[nH]c2cc(C(=O)NCCN3CCOCC3)ccc2c1=O,1
17,CCOC(=O)N1CCC(Nc2ncnc3c2cnn3-c2ccc(C)cc2C)CC1,3
18,Cc1nnc(SC(=O)N2c3ccccc3Sc3ccccc32)s1,6
19,COc1ccc(C(NC(=O)c2ccco2)c2ccc(OC)c(OC)c2)cc1 (stereo not given),0
20,COC(=O)C1=C(C)OC(N)=C(C#N)C1c1c(C)nn(-c2ccccc2)c1Cl (stereo not given),0
